We go through 40 molecules from PubChem BioAssay (NCATS).

Results filed as inconclusive are left out. Where a call stands in place of a potency, no number is given. Active and inactive are the calls of the source. Calls follow the shape of the full dose curve.

The nature of this assay: Cytotoxicity counterscreen for inhibitors of SARS-CoV-2 cell entry (AID 1645845). Also: nearly all actives have a fitted effect of over 50% in size. The following applies: cell viability (SARS-CoV-2 entry assay cells); series mostly up to 57.1 µM. From the text:
Assay Provider: Wei Zheng, Ph.D.
National Center for Advancing Translational Sciences, National Institute of Health, Rockville, MD.
SARS-CoV-2 spike protein, within the viral envelope, mediates viral attachment and infection of host cells. The SARS-CoV-2 spike protein specifically binds to the host receptor ACE2 (Angiotensin-converting enzyme 2). This interaction promotes endocytosis of the viral particle, additional events lead to viral-host cell membrane fusion and release of the viral contents, allowing viral replication.
While SARS-CoV-2 requires BSL-3 facilities for live virus work, pseudo-typed partices (PP) that incorporate SARS-CoV-2 spike proteins without replication elements could facilitate studies on viral entry mechanisms in a BSL-2 setting. This PP cell entry assay could also enable screening of small molecule compound libraries in BSL-2 setting to identify inhibitors of SARS-CoV-2 cell entry. To eliminate false positive compounds, ATP content cytotoxicity assay was screened in the same cell line.
SEQUENCE No. (e.g., 1, 2, 3, etc.); […] (e.g., Cells, Incubation, Reagent, etc.); VALUE and DESCRIPTION.
1. Cells. Seed 1500 HEK293-ACE2 cells (Expi293F with stable expression of human ACE2) in 2 uL/well media (DMEM, 10% FBS, 1x L-glutamine, 1x Pen/Strep, 1 ug/ml puromycin) in white 1536-well assay plates (Greiner #782073).
2. Incubation. Incubate at 37 C with 5% CO2 overnight (~16 h).
3. Compounds. Dispense 23 nL/well compounds in DMSO via pin transfer.
4. Incubation. Incubate for 1 h at 37C 5% CO2.
5. Reagent. Dispense 2 uL/well of media (DMEM, 10% FBS, 1x L-glutamine, 1x Pen/Strep, 1 ug/ml puromycin).
6. Incubation. Incubate at for 48h at 37C 5% CO2
7. Reagent. Dispense 4 uL/well of ATPLite 1step luminescence assay reagent (PerkinElmer #6016739).
8. Incubation. Incubate for 15 min at room temperature.
9. Detection. Read luminescence signal (Viewlux plate reader, PerkinElmer). Data was normalized with wells containing cells as 100%, and wells without cells (media only control) as 0%.
(The purpose of a counterscreen is to sort out artefacts and off-target activity.)
Regarding `CC(C)(C)NC[C@H](O)COc1cccc2c1CCCC2=O`, the Potency entry was “inactive”.
In the case of `C[C@@H]1O[C@@H](OC[C@H]2O[C@@H](Oc3c(-c4ccc(O)c(O)c4)oc4cc(O)cc(O)c4c3=O)[C@H](O)[C@@H](O)[C@@H]2O)[C@H](O)[C@H](O)[C@H]1O`, the Potency entry is “inactive”.
On the same count and under the same terms, next, `CC(CCc1ccc(O)cc1)NCCc1ccc(O)c(O)c1` (stereo not given): “inactive”; `OC[C@H]1O[C@@H](Oc2ccc(O)cc2)[C@H](O)[C@@H](O)[C@@H]1O`: “inactive”; `O=C1c2ccccc2C(=O)c2c1ccc(O)c2O`: “inactive”.
Same read-out and setting: next, `Cc1onc(-c2ccccc2)c1-c1ccc(S(N)(=O)=O)cc1`: “inactive”.
On the same count and under the same terms, the same measure for `CC(C)[C@H](N)C(=O)OCC(CO)OCn1cnc2c(=O)[nH]c(N)nc21` (stereo not given in full): “inactive”.
On to `CC(=O)CC(c1ccc([N+](=O)[O-])cc1)c1c(O)c2ccccc2oc1=O` (stereo not given), for which the Potency entry is “inactive”.
Turning to `CC(=O)c1ccc(S(=O)(=O)NC(=O)NC2CCCCC2)cc1`, the Potency result is “inactive”.
The same measure, in the same setting: next, `CC(C)(Oc1ccc(Cl)cc1)C(=O)OCCCOC(=O)C(C)(C)Oc1ccc(Cl)cc1`: “inactive”; `CS(=O)(=O)c1ccc([C@@H](O)[C@@H](CF)NC(=O)C(Cl)Cl)cc1`: “inactive”; `CC(=O)CC/C=C(\C)CC/C=C(\C)CC/C=C(\C)CCC=C(C)C`: “inactive”.
On the same count and under the same terms, next, `C[C@]12CC[C@@H]3c4ccc(OC(=O)N(CCCl)CCCl)cc4CC[C@H]3[C@@H]1CC[C@@H]2OP(=O)(O)O`: “inactive”; `O=C(O)c1ccccc1S`: “inactive”.
The same measure, in the same setting: next, `CN1[C@@H]2CC(OC(=O)[C@H](CO)c3ccccc3)C[C@H]1[C@@H]1O[C@@H]12` (stereo not given in full): “inactive”.
On to `O=c1[nH]c(=O)n([C@H]2O[C@H](CO)[C@@H](O)[C@@H]2O)cc1/C=C\Br`, for which the Potency result is “inactive”.
The same measure, in the same setting: next, `CC(=O)NCCCS(=O)(=O)O`: “inactive”; `CNC(C)(C)Cc1ccccc1`: “inactive”.
On the same count and under the same terms, next, `O=C(O)c1cc(=O)c2c(OCC(O)COc3cccc4oc(C(=O)O)cc(=O)c34)cccc2o1`: “inactive”.
Same read-out and setting: next, `CC(=O)OC(C)C[N+](C)(C)C` (stereo not given): “inactive”.
As for `CC(C)[C@H](N)C(=O)OCCOCn1cnc2c(=O)[nH]c(N)nc21`, the Potency result was “inactive”.
With `NC(N)=NCCN1CCCCCCC1`, the activity change, negative = cytotoxicity was 0.589% [at 0.702 µM] (inactive).
As for `CC(=O)Nc1ccc(OC(=O)c2ccccc2OC(C)=O)cc1`, the Potency entry was “inactive”.
Same read-out and setting: the same measure for `O=C(Cn1ccnc1[N+](=O)[O-])NCc1ccccc1`: “inactive”; for `CC(=O)NS(=O)(=O)c1ccc(N)cc1`: “inactive”; for `N#CSCC(=O)O`: “inactive”.
The same measure, in the same setting: the same measure for `S=P(N1CC1)(N1CC1)N1CC1`: “inactive”; for `O=c1[nH]c(=O)n([C@H]2CCCO2)cc1F`: “inactive”.
Same read-out and setting: the same measure for `COc1cc(/C=C/C(=O)O[C@H]2CC[C@]34C[C@]35CC[C@]3(C)[C@@H]([C@H](C)CCC=C(C)C)CC[C@@]3(C)[C@@H]5CC[C@H]4C2(C)C)ccc1O`: “inactive”; for `NS(=O)(=O)c1cc(C(=O)O)cc(N2CCCC2)c1Oc1ccccc1`: “inactive”.
For the molecule `CC(=O)Nc1ccccc1`, the Potency result was “inactive”.
Still for that read-out and setting: next, `C[C@H]1O[C@@H](n2cc(F)c(=O)[nH]c2=O)[C@H](O)[C@@H]1O`: “inactive”.
The same measure, in the same setting: next, `Cc1ccc(-c2ncc(Cl)cc2-c2ccc(S(C)(=O)=O)cc2)cn1`: “inactive”; `CCCCCCCCCCCCCCCCCC(=O)OCC(O)CO` (stereo not given): “inactive”.
Still for that read-out and setting: the same measure for `Cc1oc(=O)oc1CN1CCN(c2cc3c(cc2F)c(=O)c(C(=O)O)c2n3C(C)S2)CC1` (stereo not given): “inactive”; for `NCCCC[C@H](N[C@@H](CCc1ccccc1)C(=O)O)C(=O)N1CCC[C@H]1C(=O)O`: “inactive”.
As for `COCCCN1CCC(NC(=O)c2cc(Cl)c(N)c3c2OCC3)CC1`, the Potency result is “inactive”.
Same read-out and setting: the same measure for `Nc1ccc(C(=O)O)cc1`: “inactive”.
Turning to `CNC[C@H](O)c1cccc(O)c1`, the Potency result is “inactive”.
Same read-out and setting: the same measure for `CC1(C)O[C@@H]2C[C@H]3[C@@H]4CCC5=CC(=O)C=C[C@]5(C)[C@@]4(F)[C@@H](O)C[C@]3(C)[C@]2(C(=O)CO)O1`: “inactive”.
